These results are taken from the supplement of paper PMC9337992.

± gives the standard deviation of the averaged measurements.

This assay relates to MDAMB436. Description: cell proliferation (confluence) relative to DMSO control; higher = less growth inhibition. The following applies: 5 uM; 6 d. Here is the method: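 Epigenetic chemical probe screen: 15 TNBC cell lines, 500 cells per well in 384-well plates, treated with 5 uM of each of 36 SGC probes for 6 d. Confluency was imaged by IncuCyte ZOOM and normalised to DMSO control wells. Four replicate wells per compound.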
As to `CCOC(=O)CCNc1cc(N2CCc3ccccc3CC2)nc(-c2ccccn2)n1`, the cell proliferation was found to be 16.1 ± 3%.
`CC(C)Oc1ccc(-c2c[nH]cc2CN(C)CCO)cc1` had a cell proliferation of 84.9 ± 4.5%.
Regarding `COc1cc2c(NC3CCN(C(C)C)CC3)nc(C3CCCCC3)nc2cc1OCCCN1CCCC1`, the cell proliferation is 99.08 ± 0.28%.
The molecule `O=C(c1ccc(C(=O)N2CCC(N3CCCC3)CC2)c(Nc2ccccc2)c1)N1CCC(N2CCCC2)CC1` gave a cell proliferation of 95.2 ± 2.8%.
Molecule `CCN(C(=O)CO)[C@H]1CN(/C(=N\C#N)Nc2cccc(OC(F)F)c2)N=C1c1ccc(Cl)c(Cl)c1` registered a cell proliferation of 93.5 ± 3.8%.
The value for `CN(C)[C@H]1CN(C2CCc3cccc(F)c32)C[C@@H]1c1ccc(N2CCN(S(C)(=O)=O)CC2)cc1` (some centres not stated) was 93.7 ± 2.8%; that for `COc1cc(-c2cn(C)c(=O)c3cnccc23)c(OC)cc1CN(C)C` was 77.2 ± 7.8%.
The molecule `Cc1cc(=O)n(C)c2cc(N3C(=O)CC[C@H](NS(=O)(=O)CC(C)C)[C@H]3c3ccc(Cl)cc3)ccc12` displayed a cell proliferation of 73.3 ± 14%.
The value for `CCCOc1ccn2c(C(C)=O)cc(-c3ccccc3S(C)(=O)=O)c2c1` was 81.7 ± 14%; that for `Clc1cc2c(NC3CCCC3)nnc(-c3ccncc3)c2cc1Cl` was 93.5 ± 1.4%.
Molecule `COc1cc(C#N)ccc1S(=O)(=O)Nc1ccc2c(c1)cc(C)c(=O)n2C` had a cell proliferation of 75.5 ± 5.1%.
Then `CCCc1cc(C)n(C)c(=O)c1CN(C)C(=O)c1cc(-c2ccc(N3CCN(C(C)C)CC3)nc2)cc2c1cnn2C(C)C`, with 96.6 ± 3.2%.
On to `CCCc1cc(C)[nH]c(=O)c1CNC(=O)c1cc(-c2ccnc(N3CCN(C)CC3)c2)cc2c1cnn2C(C)C`, for which the cell proliferation was determined as 90.2 ± 6.6%.
For the molecule `O=C([C@@H](Cc1cccc(C(F)(F)F)c1)NS(=O)(=O)c1cc(F)c2c(c1)CCNC2)N1CCCC1`, the cell proliferation was 84.5 ± 12%.
Then `COc1cc2c(cc1OCCCN1CCCC1)N=C(N)C21CCC1`, with 95.3 ± 6%.
Then `O=C(NC[C@H](O)CN1CCc2ccccc2C1)c1ccnc(NC2CCC2)c1`, with 57.5 ± 18%; and `Cc1nnc2c3ccccc3c(N[C@@H](C)[C@H](c3ccccc3)N(C)C)nn12` [L-moses], with 80.8 ± 11%; and `COc1ccc(CCc2nc3cc(-c4c(C)noc4C)ccc3n2C[C@H](C)N2CCOCC2)cc1Cl`, with 57.3 ± 19%.
`COc1ccccc1S(=O)(=O)Nc1ccc2c(c1)CN(C)C(=O)N2`: the cell proliferation is 57 ± 5.5%.
The molecule `CCCc1cc(C)[nH]c(=O)c1CNC(=O)c1cc(-c2ccc(N3CCN(C(C)C)CC3)nc2)cc2c1cnn2C(C)C` returned a cell proliferation of 71.1 ± 4.1%.
Molecule `O=C(/C=C/N1C[C@H]2C[C@@H]1CN2c1ccccn1)c1ccccc1O` yielded a cell proliferation of 95.4 ± 3.6%.
In the case of `CNCCN1CCC(OCc2ccccc2)CC1`, the cell proliferation is 76.5 ± 6.8%.
The value for `CC[C@H](C)n1cc(C)c2c(C(=O)NCc3c(C)cc(C)[nH]c3=O)cc(-c3ccc(N4CCNCC4)nc3)cc21` was 89.7 ± 1.7%; that for `Cn1cc(CCn2cnc(-c3cnn(C)c3)c2-c2ccc(C#N)cc2)cn1` was 83.2 ± 14%; that for `CCn1cc(-c2cccc(C(F)(F)F)c2)c2sc(C(=N)NC3CCS(=O)(=O)CC3)cc2c1=O` was 50.4 ± 30%.
Then `CC(C)Oc1ccc(-c2c[nH]cc2CN(C)CCN)cc1`, with 59.9 ± 20%; and `CCC(=O)N1CCOc2c(cc(-c3ccc(OC)c(OC)c3)cc2OC[C@H]2CCCN(C)C2)C1`, with 72.3 ± 4.5%.
With `COc1ccccc1C(=O)Nc1cc2c(cc1N1CCCC1)n(C)c(=O)n2C`, the cell proliferation was 77 ± 3.6%.
The value for `CC(C)N(CCCNC(=O)Nc1ccc(C(C)(C)C)cc1)C[C@H]1O[C@@H](n2cc(Br)c3c(N)ncnc32)[C@H](O)[C@@H]1O` was 90.4 ± 6.8%; that for `CCOC(=O)CCNc1cc(N2CCc3ccccc3CC2)nc(-c2cccnc2)n1` was 94.2 ± 5.3%; that for `COc1c(C)cc(NC(=O)c2nn(Cc3ccc(F)cc3)c3c2CN(C(=O)c2ccc[nH]2)C[C@]3(C)C(N)=O)cc1C` was 69.4 ± 14%.
On to `O=C(NCC(=O)N1CCCC1)Nc1ccc2cnccc2c1`, for which the cell proliferation turned out to be 79.4 ± 7.8%.
